Data from PubChem BioAssay AID618 (Sanford-Burnham Center for Chemical Genomics, 2007).
Among all 87,000 compounds or so, about 540 (0.62%) were called active. This is one part of a sample in which actives are shown more often than they occur. The rule behind the calls is not given here. Measured potencies and affinities stand elsewhere.

test: inhibitors of MT1-MMP promoter transcription, cell-based, luciferase reporter, luminescence (AID 618); conditions: MT1-MMP promoter luciferase reporter cells;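 note: actives suppress MT1-MMP promoter-driven transcription so potencies describe inhibitors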

| Compound | outcome |
| --- | --- |
| CCCCCn1c(=O)[nH]c2cc(C(=O)O)ccc2c1=O | inactive |
| CCOC(=O)c1[nH]c(C)c(CN(Cc2ccco2)C(=O)C(F)(F)F)c1C | inactive |
| COc1ccc(-c2cc(C(F)(F)F)n3nc(C(=O)N4CCCCC4)cc3n2)cc1OC | inactive |
| Cc1cc(C)nc(SCCn2c(N(C)Cc3ccccc3)nc3c2c(=O)n(C)c(=O)n3C)n1 | inactive |
| CCc1ccc2oc(-c3ccc(N)cc3)nc2c1 | active |
| O=C1CCCCCN1C(=O)c1ccc(C(=O)N2CCCCCC2=O)cc1 | inactive |
| CCCCn1c(C(C)NC(=O)c2cccs2)nc2ccccc21 (centres undefined) | inactive |
| CC(=O)Nc1ccc2nc(-c3ccccn3)[nH]c2c1 | inactive |
| CCOC(=O)N1CCN(CCC(=O)Nc2ccccc2OC)CC1 | inactive |
| Cc1cc(C)n(Cc2ccccc2F)c(=O)c1C#N | inactive |
| Cc1cccc2cc3c(N)c(C(=O)N4CCOCC4)sc3nc12 | inactive |
| COc1ccc(S(=O)(=O)N2CCN(c3ncnc4c(-c5ccccc5)nsc34)CC2)cc1 | inactive |
| CCCn1c(-c2ccc(OC)cc2)nc2c(=O)n(C)c(=O)[nH]c21 | inactive |
| CN1/C(=C/C=N/n2cnnc2)C(C)(C)c2ccccc21 | inactive |
| CC(C)(C)n1nnnc1CN(Cc1ccco1)Cc1cc2cc3c(cc2[nH]c1=O)OCO3 | inactive |
| COC(=O)c1ccc(Oc2nc(C)cc(Oc3ccccc3)n2)cc1 | inactive |
| CCN(CC)S(=O)(=O)c1cccc(-c2nc3n(n2)Cc2ccccc2-3)c1 | inactive |
| COCc1nnc(NC(=O)c2cc(Cl)ccc2OC)s1 | inactive |
| Cc1ccc(NC(=O)CN2CC(C)SC2=NC2CCCCC2)cc1 (centres undefined) | active |
| Cc1ccc(-c2nc(CS(=O)(=O)CC(=O)NC3CCCCC3C)c(C)o2)cc1 (centres undefined) | inactive |
| CCC(=O)Nc1cc2c(cc1C(C)=O)OCCO2 | inactive |
| CCCSc1nc(C)c(-c2csc(C(C#N)=C3CCCC3)n2)cc1C#N | inactive |
| COc1ccc(-c2nsc3c(N4CCCC4)ncnc23)cc1 | active |
| O=C(O)CCc1nn2cc(-c3ccccc3)nc2[nH]c1=O | inactive |
| O=C(CSc1nnc(COc2ccc(Cl)cc2)o1)N1CCN(c2ccccc2)CC1 | inactive |
| Cc1cccc(OCCn2c(=O)sc3ccccc32)c1 | inactive |
| CCC1(c2ccccc2)NC(=O)N(CC(=O)Nc2cccc(C#N)c2)C1=O (centres undefined) | inactive |

| Compound | outcome |
| --- | --- |
| C=CCn1c(SCc2c(C)noc2C)nc2cc(C(=O)O)ccc2c1=O | inactive |
| COC(=O)c1ccccc1NC(=O)c1cc(-c2cccs2)on1 | inactive |
| CCCOC(=O)c1ccc(Oc2c(-c3ccc(OC)cc3O)n[nH]c2C)cc1 | inactive |
| COc1ccccc1CN1CCSCC1 | inactive |
| COc1cc(C(=O)N2CCN(C(=O)c3ccccc3)CC2)cc(OC)c1OC | inactive |
| COCCn1c(C)cc(C(=O)COc2nc3ccccc3nc2C)c1C | inactive |
| CCc1nnc2n1N=C(c1ccc(OC)cc1)CS2 | inactive |
| O=c1/c(=C/c2ccc(O)cc2)sc2n1CCCN=2 | inactive |
| C/C(=N\NC(=O)C1COc2ccccc2O1)c1cccs1 (centres undefined) | inactive |
| COc1cccc(C=Nc2ccc3c(c2)OCCO3)c1O | inactive |
| c1ccc2oc(-c3ccc4nc[nH]c4c3)nc2c1 | inactive |
| O=C(Nc1ccccc1C(=O)NCCCn1ccnc1)c1ccccc1 | inactive |
| COc1ccc(-c2noc(-c3ccc4c(c3)OCO4)n2)cc1 | inactive |
| CCC(O)c1cc2c(cc1NC(=O)c1cccs1)OCCO2 (centres undefined) | inactive |
| COc1ccc(NS(=O)(=O)c2cc(C)ccc2NC(=O)c2cc(C)oc2C)cc1 | active |
| COc1ccc(NC(=O)N2CCCC2C(=O)NCc2ccc(F)cc2)cc1 (centres undefined) | inactive |
| Cc1sc2ncnc(Oc3ccc(-n4ccnc4)cc3)c2c1C | inactive |
| O=C(Nc1ccc(O)cc1)C1CCCO1 (centres undefined) | inactive |
| Cc1cc(NC(=O)COC(=O)[C@H](Cc2c[nH]c3ccccc23)NC(=O)c2ccc(F)cc2)no1 | inactive |
| COc1ccc(OCCSc2nnc3sc4ccccc4n23)cc1 | inactive |
| Cc1[nH]nc2c1C(C(C)C)C(C#N)=C(N)O2 (centres undefined) | inactive |
| COc1ccc(-c2n[nH]c(C)c2-c2cc(OC)ccc2O)cc1 | inactive |
| O=S(=O)(c1ccc2c(c1)C(=NO)c1cc(S(=O)(=O)N3CCCCC3)ccc1-2)N1CCCCC1 | active |
| CC(=O)Nc1ccc(C(=O)CSc2nnnn2C(C)C)cc1 | inactive |
| CN1/C(=C\C(=O)C(F)F)C(C)(C)c2ccccc21 | inactive |
| Cc1ccc(-c2csc(NC(=O)c3ccno3)n2)cc1 | inactive |
| CCN(CC)CCOC(=O)c1cccc(Cl)c1 | inactive |

| Compound | outcome |
| --- | --- |
| Cc1c(C(=O)OCc2ccccc2)[nH]c2c1C(=O)CC(c1ccco1)C2 (centres undefined) | active |
| CC(=O)Nc1ccccc1OCC(=O)c1cc(C)n(Cc2cccs2)c1C | inactive |
| CS(=O)(=O)Nc1ccccc1C(=O)Nc1ccccc1Cl | inactive |
| CCN(CC)c1ccc2cc(-c3nc4ccccc4n3C)c(=O)oc2c1 | inactive |
| Cc1cccc(C)c1Nc1nc2ccccc2o1 | inactive |
| Clc1ccc(-c2nc3n(n2)Cc2ccccc2-3)cc1 | inactive |
| O=C(O)c1ccc(COc2ccccc2Cl)cc1 | inactive |
| O=C(CSc1nc2ccsc2c(=O)n1NC(=O)c1ccccc1)NCc1ccco1 | inactive |
| CCOc1ccc(OCc2ccc(C(=O)Nc3cccc(C)n3)o2)cc1 | inactive |
| Cc1ccc2nc(-c3cccc(-c4nc5ccc(C)cc5o4)n3)oc2c1 | inactive |
| Cn1cc(C(=O)c2ccccc2)cc1-c1nc2ccccc2n1C | inactive |
| Cc1cccc(CS(=O)(=O)Cc2ccc(C(=O)O)o2)c1 | inactive |
| CCCC(=O)c1ccc(N2CCOCC2)c(F)c1 | inactive |
| C=CCn1c(C)cc(C(=O)CSc2nc3ccccc3o2)c1C | inactive |
| O=C(Cn1cc2c(n1)CCCCC2)NC1CCCCCC1 | inactive |
| COc1cccc(NS(=O)(=O)c2ccc3[nH]cc(C(=O)NC4CC4)c(=O)c3c2)c1 | inactive |
| CC1CCc2nc(NC(=O)C3CC3)sc2C1 (centres undefined) | inactive |
| Cc1cc(SCc2cc(=O)[nH]c3ccccc23)nc2ccccc12 | inactive |
| Cc1nc(SCC(N)=O)[nH]c(=O)c1Cc1ccc(OC(C)C)cc1 | inactive |
| CNc1nc(-c2ccccn2)nnc1-c1ccccc1 | inactive |
| O=C(O)c1ccc(COc2ccc(Cl)cc2)o1 | inactive |
| O=C(CCc1ccccc1)c1ccc2c(c1)OCCCO2 | inactive |
| O=c1/c(=C\c2ccc3c(c2)OCO3)sc2n1CCCN=2 | inactive |
| CCCS(=O)(=O)c1nnnn1-c1cccc(OC)c1 | active |
| O=S(=O)(c1cccc(-c2nc3n(n2)Cc2ccccc2-3)c1)N1CCCC1 | inactive |
